Results: PubChem BioAssay (NCI)
Compounds without any hit were thinned out: in the full panel of roughly 79,000, 15% have a hit. Calls of active or inactive are those of the source. No stated cut-off is given here; in the data, active means growth inhibition above about 70%; inactive means the rest.

What was measured:
[1] = NCI Yeast Anticancer Drug Screen. Data for the rad50 strain (AID 155);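 further: 0% = growth of vehicle-only cultures of the same strain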; conditions: S. cerevisiae rad50 strain growth inhibition; at 50.0 µM; hits give high values
Method in brief: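 Cells are treated with compound, grown, and their growth is then scored against vehicle-only cultures of the same repair-deficient yeast strain.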

[2] = NCI Yeast Anticancer Drug Screen. Data for the mec2-1 strain (AID 157); conditions: S. cerevisiae mec2-1 strain, at 50.0 µM, hits give high values
Method in brief: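 Mutant yeast (mec2-1) grown with compound; growth inhibition relative to vehicle control reported.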

[3] = NCI Yeast Anticancer Drug Screen. Data for the sgs1 mgt1 strain (AID 161);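 further: 0% = growth of cultures given vehicle only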; conditions: S. cerevisiae sgs1 mgt1 strain, at 50.0 µM, hits give high values
Method in brief: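 Yeast cells carrying a defined DNA-repair defect were exposed to test compounds. Growth inhibition was measured relative to vehicle-treated controls.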

[4] = NCI Yeast Anticancer Drug Screen. Data for the cln2 rad14 strain (AID 165);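 further: 0% = growth equal to vehicle treated cultures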; conditions: S. cerevisiae cln2 rad14 strain, at 50.0 µM, hits give high values
Method in brief: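 Readout is yeast growth inhibition versus vehicle-treated controls, using a strain with cln2 and rad14 alterations exposed to compound.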

[5] = NCI Yeast Anticancer Drug Screen. Data for the bub3 strain (AID 167); conditions: S. cerevisiae bub3 mutant strain, at 50.0 µM, hits give high values
Method in brief: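 Part of a panel of yeast mutants defective in DNA damage repair or cell cycle regulation. Each strain is grown with compound, and inhibition is calculated relative to solvent-treated cultures.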

[6] = NCI Yeast Anticancer Drug Screen. Data for the mlh1 rad18 strain (AID 175); conditions: S. cerevisiae mlh1 rad18 strain growth inhibition; at 50.0 µM; hits give high values
Method in brief: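 Genetically defined yeast (DNA repair-deficient) exposed to compounds; growth inhibition determined relative to vehicle.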

Structure (SMILES) | growth inhibition [1] | growth inhibition [2] | growth inhibition [3] | growth inhibition [4] | growth inhibition [5] | growth inhibition [6]
COc1ccc(-c2cc(=O)c3ccc(C)nc3[nH]2)cc1 | -18.9% (inactive) | -30.8% (inactive) | -40.4% (inactive) | -20.7% (inactive) | -16.1% (inactive) | -18.8% (inactive)
Nc1ncnc2nc(-c3ccc(C(=O)c4cccc([N+](=O)[O-])c4)cc3)[nH]c12 | 1.85% (inactive) | 6.35% (inactive) | -7.5% (inactive) | -5.4% (inactive) | 14.6% (inactive) | -13.2% (inactive)
CCC(CCC(C)C1CCC2C3CC=C4CC(OC(=O)Nc5ccccc5)CCC4(C)C3CCC12C)C(C)C (configuration not stated) | -23.4% (inactive) | -28.1% (inactive) | -15.9% (inactive) | -38.5% (inactive) | -1.5% (inactive) | -26.4% (inactive)
Nc1ccc2c(c1)Cc1cccc(N)c1-2 | 31.8% (inactive) | 11.2% (inactive) | 0.7% (inactive) | 11% (inactive) | 7.2% (inactive) | 1.9% (inactive)
CC(=O)OCc1ccc2ccccc2c1 | -9.35% (inactive) | -29.7% (inactive) | -10.8% (inactive) | -3.2% (inactive) | -7.65% (inactive) | -14.7% (inactive)
C[C@@H](O)[C@H](NSc1ccccc1[N+](=O)[O-])C(=O)NCCc1nc(-c2nc(C(=O)NCCCBr)cs2)cs1 | -0.8% (inactive) | 2.35% (inactive) | -2.1% (inactive) | -21.5% (inactive) | 1.55% (inactive) | 13% (inactive)
O=C(O)c1cccc(F)c1C(=O)c1ccc2ccccc2c1 | -13.7% (inactive) | 4.15% (inactive) | -12.8% (inactive) | -15.2% (inactive) | -22.1% (inactive) | -9.7% (inactive)
Cc1[nH]n(-c2ccccc2)c(=O)c1N=Nc1cccc(C(F)(F)F)c1 | 8.7% (inactive) | 14.7% (inactive) | 17.8% (inactive) | -4.75% (inactive) | 6.95% (inactive) | 15.7% (inactive)
C1=CCc2cc3c(cc2=C1)C=c1ccccc1=3 | -12.3% (inactive) | -19.4% (inactive) | -11.2% (inactive) | -5.9% (inactive) | -8.2% (inactive) | -19.4% (inactive)
CCCCCCC(=O)/C=C/c1ccc(OCc2ccccc2)c(OCc2ccccc2)c1 | 33.9% (inactive) | -2.6% (inactive) | 18.5% (inactive) | 23.9% (inactive) | -2.15% (inactive) | 16.1% (inactive)
COC12OCCN(C)C1=CC(=O)C1N=NCC12 (configuration not stated) | 5.75% (inactive) | 1.35% (inactive) | 11.2% (inactive) | 8.3% (inactive) | -0.3% (inactive) | 7.55% (inactive)
O=C(NCCCl)NCc1ccco1 | -6.6% (inactive) | 0.9% (inactive) | -3.55% (inactive) | -39.2% (inactive) | -4.85% (inactive) | -0.9% (inactive)
O=C1NC(=O)C2(CCCCCC2)N1 | -23.9% (inactive) | -23.9% (inactive) | 10.1% (inactive) | -0.65% (inactive) | -4.1% (inactive) | -26.7% (inactive)
Cc1cc(N/N=C/c2ccc(Cl)cc2)c2cc3c(cc2n1)OCO3 | 24.2% (inactive) | -4.5% (inactive) | -7% (inactive) | 1.6% (inactive) | 27.5% (inactive) | 14.7% (inactive)
CC(=O)OC1CC[C@@]2(C)C(CC[C@]3(C)C2CC=C2[C@@H]4C(C)[C@H](C)CCC4(C)CCC23C)[C@@]1(C)C(=O)O (some centres not stated) | 1.05% (inactive) | 14.8% (inactive) | 16.4% (inactive) | 3.25% (inactive) | 48.1% (inactive) | 16.4% (inactive)
COC(=O)C1CCC(=O)CC1 | -1% (inactive) | -0.35% (inactive) | -9.9% (inactive) | -19.9% (inactive) | 2.4% (inactive) | -3.15% (inactive)
CC(C)=CCC/C(C)=C\COC=O | 23% (inactive) | 12.4% (inactive) | 18.9% (inactive) | 6.45% (inactive) | 13.8% (inactive) | 50.9% (inactive)
COc1cc(-c2[nH]ncc2CCCC(=O)Nc2ccccc2[N+](=O)[O-])ccc1O | 20.9% (inactive) | -2.75% (inactive) | -14.5% (inactive) | 7.8% (inactive) | -2.75% (inactive) | 18.5% (inactive)
CN(C)COC(=S)SCC(=O)O | 8.4% (inactive) | -0.85% (inactive) | 2.6% (inactive) | -26.6% (inactive) | -3.05% (inactive) | -1.9% (inactive)

Structure (SMILES) | growth inhibition [1] | growth inhibition [2] | growth inhibition [3] | growth inhibition [4] | growth inhibition [5] | growth inhibition [6]
CCC1(C)N=C(C)C(C)S1 (configuration not stated) | -7.6% (inactive) | -1.3% (inactive) | -13.7% (inactive) | 4.9% (inactive) | -16.3% (inactive) | 6.2% (inactive)
CC1=C(C(=O)O)CCCO1 | -7.6% (inactive) | 7.75% (inactive) | 10.2% (inactive) | -3% (inactive) | -3.75% (inactive) | 25.7% (inactive)
CNC(=O)CC(=O)NC | -20.4% (inactive) | -9.55% (inactive) | -16.9% (inactive) | 6.15% (inactive) | 8.2% (inactive) | -10.1% (inactive)
Cc1ccc(N=NC(C2=NC(=O)CS2)c2nc3ccccc3[nH]2)cc1 (configuration not stated) | -55% (inactive) | -31% (inactive) | -52.8% (inactive) | -44.8% (inactive) | -56% (inactive) | -73.8% (inactive)
Cc1ccc2c(c1)C(OC(=O)Nc1ccccc1)CCC2 (configuration not stated) | 18.1% (inactive) | 2% (inactive) | 3.5% (inactive) | 6.05% (inactive) | 38% (inactive) | 5.1% (inactive)
COC(=O)C(Br)C(Br)c1ccc(OC)c(OC)c1 (configuration not stated) | -5.15% (inactive) | -9.8% (inactive) | 13.3% (inactive) | -30.6% (inactive) | 22.9% (inactive) | 16.2% (inactive)
O=C(O)CC(CSCP(=O)(O)O)C(=O)O (configuration not stated) | 6.95% (inactive) | 1.55% (inactive) | 3.05% (inactive) | -7.85% (inactive) | 1.45% (inactive) | 15.7% (inactive)
NCOC(=O)Cc1ccc(Br)cc1 | 14.8% (inactive) | 6.65% (inactive) | -0.35% (inactive) | -2.55% (inactive) | 4.15% (inactive) | 18.6% (inactive)
COC1(c2ccccc2)N=C(c2ccc([N+](=O)[O-])cc2)OC1(C)C (configuration not stated) | 4% (inactive) | 1.7% (inactive) | 6.1% (inactive) | 38% (inactive) | -4.85% (inactive) | -4.8% (inactive)
CC1OC(=O)c2cc3ccccc3cc2O1 (configuration not stated) | -8% (inactive) | -6.15% (inactive) | 5.95% (inactive) | -31.1% (inactive) | -19.2% (inactive) | -0.45% (inactive)
CN(CN(C)/N=C/c1ccc(Cl)cc1)/N=C/c1ccc(Cl)cc1 | 1.05% (inactive) | 11.6% (inactive) | 7.95% (inactive) | 12.8% (inactive) | -4.8% (inactive) | 10.1% (inactive)
CCCCCCCCCCCCCCCCOc1ccc(N)cc1 | 11.7% (inactive) | 6.05% (inactive) | -16.3% (inactive) | -41.2% (inactive) | 19% (inactive) | 1.1% (inactive)
CC1(C)CCC2(C)CCC3(C)C(=CCC4C5(C)CCC(O)C(C)(C)C5CCC43C)C2C1 (configuration not stated) | 0.85% (inactive) | 6.3% (inactive) | -10.2% (inactive) | 16.2% (inactive) | 4.25% (inactive) | 0.5% (inactive)
Cc1cc(=O)c2c3c(ccc2[nH]1)Oc1ccccc1O3 | 7.9% (inactive) | 5.95% (inactive) | 5.2% (inactive) | 8.45% (inactive) | 7.1% (inactive) | 13.1% (inactive)
O=C(CC(=O)c1ccccc1)CC(Nc1ccccc1)c1ccccc1 (configuration not stated) | 58% (inactive) | 10% (inactive) | 46.1% (inactive) | -8.5% (inactive) | 7.55% (inactive) | 45.9% (inactive)
C[n+]1c2ccccc2c(CNC(CCC(N)=O)C(=O)O)c2ccccc21 (configuration not stated) | 83.3% (active) | 87.4% (active) | 80.6% (active) | 61.8% (inactive) | 73.3% (active) | 87.8% (active)
O=C1Nc2ccccc2C2=C3CCCCC3=NNC12 (configuration not stated) | 97.7% (active) | 93.8% (active) | 97.7% (active) | 68.2% (inactive) | 97.5% (active) | 86% (active)
Nc1nc(C(=O)O)c(N=Nc2ccccc2)c(=O)[nH]1 | 31.1% (inactive) | -10.2% (inactive) | 7.35% (inactive) | 24.4% (inactive) | -16.1% (inactive) | -20.8% (inactive)
